Many of the other results were omitted from the sample, so hits are more common in it than they were.
TSHR antag: blocks TSH signaling through the human TSH receptor | P16473 | TSHR-expressing cells, TSH-stimulated cAMP HTRF, 2 h; hits give low values | activity change, negative = inhibition, % at 11.5 µM | actives 0.2% (n = 330,000) | AID 504810;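 active = activity change below a set negative limit, meaning inhibition stronger than a set level, cut at about -70% in these data; inconclusive = activity change between two set negative limits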; also: % is scaled to controls: 0 for no effect and ±100 for the full control effect
Target sequence (P16473 whole entry, looked up): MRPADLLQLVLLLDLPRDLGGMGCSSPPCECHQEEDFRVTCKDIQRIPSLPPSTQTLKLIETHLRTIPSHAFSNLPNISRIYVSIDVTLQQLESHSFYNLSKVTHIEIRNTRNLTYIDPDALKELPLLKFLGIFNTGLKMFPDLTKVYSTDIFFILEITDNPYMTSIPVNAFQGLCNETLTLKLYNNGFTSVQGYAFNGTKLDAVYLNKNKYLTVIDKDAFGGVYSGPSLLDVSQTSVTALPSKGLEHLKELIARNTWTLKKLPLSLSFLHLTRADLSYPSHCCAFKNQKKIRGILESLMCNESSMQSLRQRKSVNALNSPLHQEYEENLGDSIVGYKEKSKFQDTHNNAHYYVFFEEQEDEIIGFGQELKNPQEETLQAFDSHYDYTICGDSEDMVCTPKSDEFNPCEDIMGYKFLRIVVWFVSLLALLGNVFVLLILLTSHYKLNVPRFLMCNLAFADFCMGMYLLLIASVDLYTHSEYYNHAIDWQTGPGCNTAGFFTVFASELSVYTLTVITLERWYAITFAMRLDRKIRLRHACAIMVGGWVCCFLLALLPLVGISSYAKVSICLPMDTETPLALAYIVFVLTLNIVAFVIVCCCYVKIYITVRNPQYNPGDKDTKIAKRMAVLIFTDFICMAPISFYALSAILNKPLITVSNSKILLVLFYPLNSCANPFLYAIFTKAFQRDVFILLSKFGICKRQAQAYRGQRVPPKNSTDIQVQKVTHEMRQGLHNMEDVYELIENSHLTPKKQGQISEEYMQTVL
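TSHR-expressing cells were treated with compounds, then stimulated with TSH at EC80 (4nM final) for 2 hours at 37 deg C. Cellular cAMP was measured by HTRF competition between lysate cAMP and cAMP-d2 for a cryptate-labelled anti-cAMP antibody.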
RXFP1 agonist: RXFP1 (human) receptor agonism; Potency, µM (titrated, usually from 57.5 µM), without a hit: at the highest dose activation, most hits filed as activators; HEK293T-RXFP1 cAMP TR-FRET, 30 min; response scale: percent of porcine relaxin response, buffer zero; AID 2676; Q9HBX9; actives 0.3% (n = 370,000); also: potency is read from the fitted curve at half-maximal effect; % is scaled to controls: 0 for no effect and ±100 for the full control effect; nearly all actives have a fitted effect of over 60% in size
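HEK293 cells stably expressing RXFP1, treated 30 min at 37C with compounds plus PDE4 inhibitor Ro 20174; cAMP measured by HTRF TR-FRET. Normalized to buffer and 29 nM porcine relaxin; EC50 by Hill fit.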
TCR act: activators of T cell receptors; primary human leukocytes, anti-CD3, IL-2 HTRF, 48 h; Potency, µM (top dose mostly 9.22 µM), without a hit: top-dose activation of IL-2 secretion, actives largely listed as activators; 330,000 tested, under 10 active; AID 504894; also: % of control where 0% means no effect
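Using a-CD3 beads without co-stimulation, primary human leukocytes were exposed to compounds for 48 hr. An HTRF IL-2 kit measured the cytokine, with europium-to-d2 energy transfer producing emission at 665nm upon 320nm excitation.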
RXFP1 antagonist: antagonists of human relaxin receptor RXFP1; Q9HBX9; HEK293-RXFP1, relaxin-stimulated cAMP HTRF, 30 min; hits give low values; activity change, negative = inhibition, % at 57.5 µM; actives 0.59% (n = 350,000); AID 1259400;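 active = activity change of -60% or lower, but not beyond a set lower limit; inconclusive = change between -60% and -40%, or beyond the set limit; inactive = change above -40%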; also: % is scaled to controls: 0 for no effect and ±100 for the full control effect
PTHR1 ag: PTHR1 (human) receptor agonism. Q03431. HEK293 GP2 PTHR1 cells, GloSensor cAMP luminescence, 1 h. Potency, µM (highest dose often 115 µM), for the others: top-dose activation, usual class: activators. actives 0.075% (n = 410,000). AID 743266; also: potency is read from the fitted curve at half-maximal effect; nearly all actives have a fitted effect of over 55% in size
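HEK-293-derived GP2 cells expressing PTHR1 and a GloSensor cAMP reporter, 3,000/well, plated overnight, given luciferin plus IBMX (each 0.5 mM as added) for 1 h at 37 °C, then compound for 1 h at 37 °C. Luminescence was read after 15 min at room temperature.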
NPSR antagonist: blocks cAMP signaling of the human neuropeptide S receptor. actives 1% (n = 220,000). Q6W5P4. CHO-NPSR cells, cAMP TR-FRET, antagonist mode. Potency, µM (series often up to 38.3 µM), for the others: top-dose activity change, negative = inhibition, most hits filed as inhibitors; also: potency is read from the fitted curve at half-maximal effect; % is scaled to controls: 0 for no effect and ±100 for the full control effect; nearly all actives have a fitted effect of over 50% in size
* hit, by the source's call; i = inactive; ? = inconclusive; nt = no result shown; ! = repeats disagree; [ ] = dose if it differs, or a comment. Unless noted, calls follow the shape of the dose curve; as a rule, active = well fitted curve in the direction sought with a large enough effect; inconclusive = small, poorly fitted or top-dose-only effect, or another doubt; inactive = no such curve, though single readings can be large; an effect the other way counts as inactive or inconclusive.

SMILES | TSHR antag | RXFP1 agonist | TCR act | RXFP1 antagonist | PTHR1 ag | NPSR antagonist
CCCCCc1cc(=O)oc2c(C(CCN3CCCC(C)C3)c3cc(OC)c(OC)c(OC)c3)c(OC)cc(OC)c12 (centres undefined) | 3 | 2% | -24% | nt | i | 6.3µM*
Cc1cc(/C=N/n2cnnc2)c(C)n1-c1ccc(OCc2ccc(F)cc2)cc1 | -11 | 0% | -2% | -68* | -13%[57.5 µM] | -2%[46.1 µM]
COc1ccc(NC(=O)c2c(NCc3cccc(F)c3)sc3c2CCC3)c(OC)c1 | nt | 1% | nt | -62* | -12% | nt
CCOC(=O)c1cccc(NC(=O)CCc2c(C)nn(-c3ccc(N4CCCC4)nn3)c2C)c1 | nt | 1% | nt | 4 | i | nt
CCOC(=O)c1ccc(NC(=O)CSc2nc(C)cc(=O)[nH]2)cc1 | -3 | 0% | 6% | 2 | i | -11%[46.1 µM]
OCC1(Cc2ccc(Cl)cc2)CCN(Cc2ccccc2F)CC1 | -8 | 0% | -9% | -20 | -32% | 26%
CCCCn1c(SCC(=O)c2ccc(OC)c(OC)c2)nc2cc(S(N)(=O)=O)ccc21 | -4 | 3% | 3% | -75* | -26%[57.5 µM] | -16%[46.1 µM]
COc1ccccc1-c1cc(C(F)(F)F)nc(S(=O)(=O)CCCC(=O)NC(C)C)n1 | 49 | 7% | -2% | 16 | -33% | ?
O=C1S/C(=C\C=C\c2ccco2)C(=O)N1c1ccc(O)cc1 | -7 | 0% | 8%[46.1 µM] | -63* | -29% | -14%
Cc1ccc(O)c(-c2n[nH]c3c2C(c2ccc(F)cc2)N(Cc2ccco2)C3=O)c1 (centres undefined) | nt | -1% | nt | -64* | -59% | nt
O=C(COc1ncnc2scc(-c3ccccc3)c12)NCCN1C(=O)CSC1=O | 19 | 11µM* | nt | nt | nt | 0%
N#CCCN1CCN(Cc2cc(-c3ccccc3)ccc2O)CC1 | 8 | -1% | -5% | 23 | 16µM* | -10%[46.1 µM]
CCCC(=O)OCc1cnc(C)c2oc(=O)c(C(=O)Nc3cccc(C(F)(F)F)c3)cc12 | nt | -1% | nt | nt | -14% | nt
O=c1c2ccccc2sn1-c1cc(S(=O)(=O)N2CCOCC2)ccc1N1CCCC1 | -10 | 1% | -6% | -62* | -10%[57.5 µM] | -27%[46.1 µM]
CCOC(=O)C1(Cc2cccc(Cl)c2)CCCN(C(=O)c2ccnn2C)C1 (centres undefined) | -14 | 0% | 9% | -6 | -5% | nt
CN(C)S(=O)(=O)c1ccc(-c2csc(N/N=C/c3ccco3)n2)cc1 | -38 | 0% | 1% | -72* | -31% | -9%
CCCNC(=O)c1cn(CC)c2cc(N3CCN(C(=O)c4ccco4)CC3)c(F)cc2c1=O | 13 | 0% | 1% | 10 | i | nt
Cc1cccn2c3c(c(=O)nc12)C(c1ccc(F)cc1)CC(=O)N3 (centres undefined) | nt | 7% | nt | 3 | -16% | nt
Cc1ccc2c(=O)cc(C(=O)N(Cc3ccc(C(C)(C)C)cc3)C3CCS(=O)(=O)C3)oc2c1 (centres undefined) | nt | -1% | nt | -14 | i | nt
CCN(CC)S(=O)(=O)c1ccc(C(=O)NCc2n[nH]c(=S)n2-c2ccc(Cl)c(Cl)c2)cc1 | 20 | 1% | -7% | -64* | i | -6%
Cc1noc(-c2ccc(N(C)Cc3ccccc3)c([N+](=O)[O-])c2)n1 | nt | 5% | nt | nt | -32% | nt
CC(C)(C)c1cc(C(=O)CCN2CCOCC2)cc(C(C)(C)C)c1O | -22 | 0% | -8% | -83* | 0% | nt
CC(=O)c1cccc(NC(=O)CCCSc2ccccc2)c1 | -81* | -1% | 1% | -16 | i | nt
N#Cc1c(-c2ccco2)nc(SCc2ccc(F)cc2)[nH]c1=O | -11 | 25µM* | -19% | 25 | -9%[57.5 µM] | 7.9µM*
Cc1ccc(C(C)C)c(OCC(=O)Nc2nc3c(s2)CCCC3)c1 | nt | -1% | nt | -85* | i | nt
SMILES | TSHR antag | RXFP1 agonist | TCR act | RXFP1 antagonist | PTHR1 ag | NPSR antagonist
CCC12CN3CC(C)(CN(C1)C3c1c[nH]c3ccc(OC)cc13)C2=O (centres undefined) | nt | -2% | nt | 1 | i | nt
Cc1ccc2oc(-c3ccc(C)c(NC(=O)c4ccc(-c5ccccc5[N+](=O)[O-])o4)c3)nc2c1 | nt | 0% | nt | nt | -4% | nt
N#Cc1c(-c2ccccc2)nc(SCC(=O)Nc2ccccc2F)[nH]c1=O | 7 | 20% | 3%[46.1 µM] | 31 | -10% | -26%
N#C[C@H]1C[C@H]2C[C@@H]2N1C(=O)[C@@H](N)C12CC3CC(CC(O)(C3)C1)C2 | nt | nt | nt | 10 | nt | nt
CC1CCN(Cc2c(C(=O)N/N=C/c3cc(Br)ccc3O)nnn2-c2nonc2N)CC1 | -4 | 1% | 0% | -28 | i | nt
CCOC(=O)c1c(NC(=O)c2ccc(S(=O)(=O)N3CCC(C)CC3)cc2)sc2c1CCN(C)C2 | nt | -36% | nt | -63* | -18% | nt
Cc1oc(-c2cccc(Cl)c2)nc1Cn1c(SCc2ccccc2F)nc2ccncc21 | nt | 3% | nt | nt | -30% | nt
CCN(CC)S(=O)(=O)c1ccc(C(=O)NCc2n[nH]c(=S)n2-c2ccccc2OC)cc1 | 0 | 2% | -10% | -6 | i | -4%[46.1 µM]
COc1ccc(S(=O)(=O)N(CC(=O)Nc2cccc(C)c2)c2ccc(C)cc2)cc1OC | nt | 2% | nt | nt | i | nt
Cc1cc(OCc2ccccc2)ccc1/C(O)=C1/C(=O)C(=O)N(Cc2cccnc2)C1c1ccncc1 (centres undefined) | 18 | 25µM* | 2% | 24 | i | ?
COc1cccc(NC(=S)N2CCCN(Cc3ccc(F)cc3)C2)c1 | -104* | 2% | -4% | 8 | 0% | -26%
CC(=O)c1ccc(OCC(=O)N2CCCCC2)cc1 | nt | nt | nt | -7 | nt | nt
CCOC(=O)c1cc(=O)c2c(OCC(COc3cccc4oc(C(=O)OCC)cc(=O)c34)OC(=O)[C@@H](N)CCCCN)cccc2o1 | nt | nt | nt | 34 | nt | nt
COc1ccc(NC(=O)Cn2c(=O)n(-c3ccc(OC)cc3)c(=O)c3ccc(C(=O)NCc4ccc(C)cc4)cc32)cc1 | nt | 13% | nt | nt | i | nt
COc1ccccc1NC(=O)COC(=O)CC(C)(C)CC1=NS(=O)(=O)c2ccccc2N1 | -2 | -1% | 0% | -83* | -40% | nt
Cc1ccc(Cl)cc1-n1ncc2c(N3CCN(Cc4ccccc4)CC3)ncnc21 | nt | 3% | nt | -81* | -94% | nt
CSc1ccc(CN2CCC(CO)(Cc3ccc(Cl)cc3)CC2)cc1 | 7 | -1% | -10% | -81* | -15% | ?
Cc1ccc(-n2c(=O)c3ccc(C(=O)NCc4ccccc4Cl)cc3n(Cc3cccc(F)c3)c2=O)cc1 | nt | 32µM* | nt | nt | i | nt
COc1ccccc1N1CCN(C(=O)CN2C(=O)c3cccc4cccc(c34)C2=O)CC1 | -8 | -2% | -1% | -2 | -18% | -16%

Screening results (PubChem BioAssay)
